Screening data as filed in PubChem BioAssay.
In the library only some 1.2% were active in any assay of this set; here they are far more common.
gsp antagonist = antagonizes gsp, the McCune-Albright syndrome mutation; gsp-mutant cells, cAMP HTRF, 30 min; AID 624288; Potency, µM (doses to about 76.9 µM), for inactives: at the top dose activity change, negative = inhibition, hits mostly inhibitors; 0.4% of 340,000 active; calls by dose curve; cell line not stated here;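 note: intracellular cAMP measured with PDE inhibitor Ro 20-1724 present during compound exposure; potency is the fitted concentration of half-maximal effect; % is set by controls: 0 for no effect and ±100 for the full control effect; nearly all actives have a fitted effect of over 65% in size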
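HTRF cAMP measurement after 30 min RT detection following 30 min, 37C compound treatment alongside […] (added as 300 uM solution) in G418-selected cells seeded at 2000/well and grown 16–24 h.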
pAkt inh = inhibitors of Akt phosphorylation | Neuro2A IGF-stimulated pAkt S473 HTRF, 20 min; hits give low values | activity change, % for hits at 50 µM | 0.32% of 360,000 active; in the data active = activity change below about -80%; inconclusive = mostly about -51% to -80%; note: % is set by controls: 0 for no effect and ±100 for the full control effect
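Single-point screen (50 µM final compound) in Neuro2A cells stimulated 20 min with 6 nM IGF at 37 deg C. After lysis, Ser473-phosphorylated Akt read by HTRF (ex 330 nm, em 615/665 nm) as the 665/615 ratio.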
RXFP1 antag = RXFP1 (human) relaxin receptor antagonism; Q9HBX9; HEK293-RXFP1, relaxin-stimulated cAMP HTRF, 30 min; hits give low values; activity change, negative = inhibition, % at 57.5 µM; 0.59% of 350,000 active;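 active = activity change of -60% or lower, but not beyond a set lower limit; inconclusive = change between -60% and -40%, or beyond the set limit; inactive = change above -40%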; note: % is set by controls: 0 for no effect and ±100 for the full control effect
Target sequence (Q9HBX9 whole entry, looked up): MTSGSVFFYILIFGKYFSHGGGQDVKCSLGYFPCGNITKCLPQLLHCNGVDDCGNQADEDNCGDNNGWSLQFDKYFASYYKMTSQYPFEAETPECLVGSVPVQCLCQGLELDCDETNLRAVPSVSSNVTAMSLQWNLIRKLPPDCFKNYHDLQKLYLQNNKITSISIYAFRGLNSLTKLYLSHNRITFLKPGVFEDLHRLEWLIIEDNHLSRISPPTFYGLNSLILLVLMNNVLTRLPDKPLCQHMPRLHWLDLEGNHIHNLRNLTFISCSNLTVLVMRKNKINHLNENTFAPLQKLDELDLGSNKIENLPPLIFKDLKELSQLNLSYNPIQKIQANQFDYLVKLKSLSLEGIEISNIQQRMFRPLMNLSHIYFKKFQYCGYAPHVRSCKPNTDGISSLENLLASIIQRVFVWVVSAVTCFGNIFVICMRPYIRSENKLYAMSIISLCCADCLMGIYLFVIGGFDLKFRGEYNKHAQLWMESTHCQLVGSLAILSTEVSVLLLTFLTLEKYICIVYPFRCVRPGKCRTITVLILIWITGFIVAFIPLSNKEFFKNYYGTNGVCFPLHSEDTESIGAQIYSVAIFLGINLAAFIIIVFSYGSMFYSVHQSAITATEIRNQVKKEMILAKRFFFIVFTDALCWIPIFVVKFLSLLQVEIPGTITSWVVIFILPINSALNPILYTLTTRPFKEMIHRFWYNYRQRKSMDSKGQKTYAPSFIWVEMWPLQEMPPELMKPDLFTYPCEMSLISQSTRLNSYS
gsp ag = gsp mutant agonism; gsp mutant cells, cAMP HTRF, 30 min; Potency, µM (highest dose often 76.9 µM), for inactives: at the top dose activation (cAMP increase), most hits filed as activators; 0.13% of 340,000 active; AID 624287; active = well fitted activation curve with a large enough effect; inconclusive = small, poorly fitted or top-dose-only effect, or another doubt; inactive = no such curve, though single readings can be large or run the other way; cell line not stated here;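 note: phosphodiesterase inhibitor Ro 20-1724 added with compounds to block cAMP breakdown; potency is the fitted concentration of half-maximal effect; nearly all actives have a fitted effect of over 60% in size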
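Cells in DMEM/10% FBS with G418 were pretreated with compounds in DMSO plus […] (300 uM stock) for 30 min at 37C. cAMP was measured by HTRF (cAMP-d2 plus anti-cAMP antibody-K) after 30 min at room temperature.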
RXFP1 agonist = agonists of human relaxin receptor RXFP1; 0.3% of 370,000 active; Q9HBX9; HEK293T-RXFP1 cAMP TR-FRET, 30 min; response scale: percent of porcine relaxin response, buffer zero; Potency, µM (doses to about 57.5 µM), inactives show top-dose activation, usual class: activators; active = well fitted activation curve with a large enough effect; inconclusive = small, poorly fitted or top-dose-only effect; note: potency is the fitted concentration of half-maximal effect; % is set by controls: 0 for no effect and ±100 for the full control effect; nearly all actives have a fitted effect of over 60% in size
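HEK293T cells stably expressing RXFP1 were pretreated with the PDE4 inhibitor Ro 20174, exposed to compounds for 30 min at 37C, lysed, and cAMP was read by TR-FRET. Data normalized to buffer (basal) and 29 nM porcine relaxin (100%).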
* = called active by the depositor; [ ] = dose if it differs, or a comment.

C/C(N)=C(/C#N)C(=O)CSc1nnc(SCc2ccc(Cl)cc2)s1 was read as gsp antagonist inconclusive, pAkt inh inactive, RXFP1 antag -9, gsp ag 2% and RXFP1 agonist 5%.
For C=C(CN(C)C)C(=O)c1ccc(C)cc1C the results were gsp antagonist 50µM*, pAkt inh inactive, RXFP1 antag -81* and gsp ag 27%.
For Cc1ccc(N(Cc2cccs2)C(=O)c2ccccc2)cc1 the results were RXFP1 agonist -1%.
For CC1=NNC(=O)/C1=C\c1cn(-c2ccccc2)nc1-c1cccs1 the results were gsp antagonist 94%, pAkt inh inactive, RXFP1 antag inconclusive, gsp ag 1% and RXFP1 agonist 4%.
For CCOc1ccc(S(=O)(=O)N(C)c2ccc(OCC(=O)Nc3ccccc3F)cc2)cc1 the results were gsp antagonist -12%, pAkt inh inactive, RXFP1 antag 5, gsp ag -4%[15.4 µM] and RXFP1 agonist 2%.
O=C(Nc1ccc(Br)cc1F)N1CCC2(CC1)Oc1ccccc1C(=O)N2Cc1ccccc1F was read as RXFP1 antag -14 and RXFP1 agonist 4%.
`COc1ccc(C(=O)Nc2nc3n(n2)C(c2ccc(Cl)cc2)C=C(c2ccccc2)N3)cc1OC` (centres undefined) gave RXFP1 antag -10 and RXFP1 agonist 20µM*.
COc1ccc(C(=O)O)cc1NC(=S)NC(=O)C(c1ccccc1)c1ccccc1 was read as gsp antagonist 6%, pAkt inh inactive, RXFP1 antag -116*, gsp ag -27% and RXFP1 agonist 3%.
Screening O=c1cc(C(F)(F)F)nc(SC/C=C/c2ccccc2)[nH]1 returned gsp antagonist inconclusive, pAkt inh inactive, RXFP1 antag -78*, gsp ag -11% and RXFP1 agonist 1%.
Screening Cc1csc(SCC(=O)Nc2nc3ccccc3s2)n1 returned gsp antagonist 11%[15.4 µM], pAkt inh -115%*, RXFP1 antag -13, gsp ag -6% and RXFP1 agonist -3%.
CCOC(=O)N1CCN(C(=O)CSCC(=O)Nc2nc(-c3ccc4c(c3)OCO4)cs2)CC1 was read as gsp antagonist 35µM*, pAkt inh inactive, RXFP1 antag 2, gsp ag -19% and RXFP1 agonist 0%.
`CCc1nn(CC(=O)NCCc2ccc(Cl)cc2)c(=O)c2cc3c(OC)cccc3n12` gave RXFP1 antag -4 and RXFP1 agonist 9%.
Screening O=C(N/N=C/c1ccc(OC(F)F)cc1)c1ccc(CSc2nc3ccccc3[nH]2)cc1 returned gsp antagonist 8.9µM*, pAkt inh inactive, RXFP1 antag inconclusive, gsp ag 30%[15.4 µM] and RXFP1 agonist 3%.
Screening CCOC(=O)c1c(C)[nH]c(C(=O)OCC(=O)N2CC(C)OC(C)C2)c1C (centres undefined) returned gsp antagonist 0%, pAkt inh -130%*, RXFP1 antag 5, gsp ag inconclusive and RXFP1 agonist 0%.
`COCCCNC(=O)c1sc2nc(C)c(C(=O)Nc3ccc(Cl)cc3)c(-c3ccc(Br)cc3)c2c1N` gave RXFP1 antag -16 and RXFP1 agonist 35µM*.
Screening COc1ccc(C)cc1NS(=O)(=O)c1cc(Br)cc2c1N(C(C)=O)C(C)C2 (centres undefined) returned RXFP1 agonist -5%.
For O=[N+]([O-])/C=C\c1ccc(N2CCCC2)c(F)c1 the results were gsp antagonist -7%, pAkt inh inactive, RXFP1 antag -68*, gsp ag 2% and RXFP1 agonist 0%.
COc1ccc(N2CCN(C(=O)c3nc4nc(C)cc(C)n4n3)CC2)cc1 was read as gsp antagonist 1%, pAkt inh inactive, RXFP1 antag -7, gsp ag -1%[15.4 µM] and RXFP1 agonist 2%.
CCC1CN(C(=O)N2CCC(C(=O)NCCc3cc(OC)ccc3OC)CC2)c2ccccc2O1 (centres undefined) was read as RXFP1 antag -6 and RXFP1 agonist 0%.
For O=C(Cc1n[nH]c(=O)c2ccccc12)Nc1ccc(-c2nnc3n2CCCCC3)cc1 the results were gsp antagonist -7%, pAkt inh -110%*, RXFP1 antag 0, gsp ag 5% and RXFP1 agonist 0%.
COc1cc(-c2ccno2)ccc1S(=O)(=O)N1CCN(c2cccc(Cl)c2)CC1 was read as RXFP1 antag 1 and RXFP1 agonist 1%.
For Cc1ccc(NC2=NCC(=O)N2C2CCCC2)cc1 the results were gsp antagonist 9%, pAkt inh inactive, RXFP1 antag 11, gsp ag inconclusive and RXFP1 agonist 0%.
`COc1ccc(C(=O)NCC(C)(c2ccccc2)c2ccccc2)cc1S(=O)(=O)N1CCOCC1` gave gsp antagonist 35µM*, pAkt inh inactive, RXFP1 antag -8 and gsp ag 32%.
For O=C(CSc1nnc(-c2cccnc2)o1)Oc1ccccc1 the results were gsp antagonist -9%, pAkt inh inactive, RXFP1 antag -8, gsp ag 21% and RXFP1 agonist 2%.
For CCc1sc(C(C2C(=O)CC(C)(C)CC2=O)C2C(=O)CC(C)(C)CC2=O)cc1[N+](=O)[O-] the results were gsp antagonist inconclusive, pAkt inh inactive, RXFP1 antag -98*, gsp ag 4%[15.4 µM] and RXFP1 agonist -4%.
CCN(CC)c1ccc(NC(=O)Nc2ccccc2C(F)(F)F)cc1 was read as gsp antagonist 8%, pAkt inh -116%*, RXFP1 antag -8, gsp ag 20% and RXFP1 agonist -3%.
O=C(/C=C/c1ccccc1Cl)c1ccccc(=O)c1O was read as gsp antagonist 4%, pAkt inh inactive, RXFP1 antag -79*, gsp ag -58% and RXFP1 agonist 5%.
CCOc1ccc(CNC(=O)CCn2c(=O)oc3ccccc32)cc1OC was read as gsp antagonist -1%, pAkt inh -105%*, RXFP1 antag -7, gsp ag 8% and RXFP1 agonist 3%.
For O=C(NNC(=O)c1ccccc1O)c1ccc(Cl)c(S(=O)(=O)N2CCc3ccccc32)c1 the results were gsp antagonist inconclusive, pAkt inh inactive, RXFP1 antag -73*, gsp ag -7%[15.4 µM] and RXFP1 agonist 0%.
`Cc1ccc(N/N=C(/Sc2nnnn2-c2ccccc2)C(=O)c2ccccc2)cc1` gave gsp antagonist 25µM*, pAkt inh inactive, gsp ag 1% and RXFP1 agonist 0%.
